From PubChem BioAssay AID1159580 (chemical genetic matrix, 2015)
Among all 5,500 compounds or so, about 2,000 (36%) were called active. Inconclusive results (about 18%) are left out. The list shows a part of the results. Values without a mark were called inactive. Rule as the data show it: active = normalized growth mostly below about 0.91 (no sharp cut-off); inconclusive = no clear call, values can overlap the other calls; inactive = mostly above about 0.92.

Experiment: chemical genetic growth profiling, strain panel (AID 1159580);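 also: tested at 20 µM; growth read once vehicle control cultures reached saturation at 30 °C; 1 = growth at the plate median or of vehicle wells; lower values mean less growth of the strain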
Details: S. cerevisiae deletion strains, growth OD

## CC(CC(O)C1OC1(C)C)[C@@H]1CCC2(C)C3=CCC4C(C)(C)C(=O)CCC4(C)C3CC[C@@]12C (stereo partly specified)
Locus YJL166W, strain qcr8, hits give low values
  normalized growth: 0.988
Locus YJL168C, strain set2, hits give low values
  normalized growth: 1.04
Locus YJL187C, strain SWE1 (second series), hits give low values
  normalized growth: 1.03
Locus YJL187C, strain SWE1, hits give low values
  normalized growth: 0.995
Locus YKL068W, hits give low values
  normalized growth: 1.01
Locus YKL160W, strain elf1, hits give low values
  normalized growth: 0.993
Locus YKR001C, strain vps1, hits give low values
  normalized growth: 1.07
Locus YKR026C, strain gcn3, hits give low values
  normalized growth: 1.01
Locus YKR091W, strain srl3, hits give low values
  normalized growth: 0.996
Locus YLL001W, strain dnm1, hits give low values
  normalized growth: 0.949
Locus YLL026W, hits give low values
  normalized growth: 0.998
Locus YLL041C, strain sdh2, hits give low values
  normalized growth: 0.998
Locus YLR027C, strain aat2, hits give low values
  normalized growth: 0.993
Locus YLR039C, strain RIC1, hits give low values
  normalized growth: 1.09
Locus YLR058C, strain SHM2, hits give low values
  normalized growth: 1.04
Locus YLR102C, strain apc9, hits give low values
  normalized growth: 1.04
Locus YLR221C, strain rsa3, hits give low values
  normalized growth: 1.03
Locus YLR258W, strain gsy2, hits give low values
  normalized growth: 1.01
Locus YLR262C, strain YPT6 (second series), hits give low values
  normalized growth: 0.768 (active)
Locus YLR262C, strain YPT6, hits give low values
  normalized growth: 1.02
Locus YLR268W, strain sec22, hits give low values
  normalized growth: 1.04
Locus YLR320W, strain mms22, hits give low values
  normalized growth: 1.03
Locus YLR330W, strain CHS5, hits give low values
  normalized growth: 1.04
Locus YLR342W, strain FKS1, hits give low values
  normalized growth: 1.02
Locus YLR357W, strain rsc2, hits give low values
  normalized growth: 1.02
Locus YLR370C, strain arc18, hits give low values
  normalized growth: 1.01
Locus YLR371W, strain rom2, hits give low values
  normalized growth: 1.04
Locus YLR384C, strain iki3, hits give low values
  normalized growth: 1
Locus YLR418C, strain cdc73, hits give low values
  normalized growth: 1.09
Locus YML016C, strain PPZ1, hits give low values
  normalized growth: 1.05
Locus YML032C, strain rad52, hits give low values
  normalized growth: 1.04
Locus YML120C, strain ndi1, hits give low values
  normalized growth: 0.995
Locus YML124C, strain tub3, hits give low values
  normalized growth: 1.03
Locus YMR058W, strain fet3, hits give low values
  normalized growth: 1.01
Locus YMR078C, strain ctf18, hits give low values
  normalized growth: 1.05
Locus YMR125W, strain sto1, hits give low values
  normalized growth: 1
Locus YMR129W, hits give low values
  normalized growth: 1
Locus YMR205C, strain PFK2, hits give low values
  normalized growth: 0.943
Locus YMR223W, strain ubp8, hits give low values
  normalized growth: 1.03
Locus YMR231W, strain pep5, hits give low values
  normalized growth: 0.98
Locus YMR307W, strain GAS1, hits give low values
  normalized growth: 1.07
Locus YNL067W, strain RPL9B, hits give low values
  normalized growth: 1.03
Locus YNL071W, strain lat1, hits give low values
  normalized growth: 0.996
Locus YNL153C, strain GIM3, hits give low values
  normalized growth: 1.01
Locus YNL209W, strain ssb2, hits give low values
  normalized growth: 1
Locus YNL233W, strain BNI4, hits give low values
  normalized growth: 1.03
Locus YNL248C, strain rpa49, hits give low values
  normalized growth: 0.959
Locus YNL250W, strain rad50, hits give low values
  normalized growth: 1.04
Locus YNL271C, strain bni1, hits give low values
  normalized growth: 1.03
Locus YNL298W, strain CLA4, hits give low values
  normalized growth: 1.02
Locus YNL307C, strain MCK1, hits give low values
  normalized growth: 1.03
Locus YNL322C, strain KRE1 (second series), hits give low values
  normalized growth: 0.989
Locus YNR049C, strain mso1, hits give low values
  normalized growth: 0.995
Locus YNR052C, strain pop2, hits give low values
  normalized growth: 1.04
Locus YOL006C, strain TOP1, hits give low values
  normalized growth: 1.09
Locus YOL012C, strain htz1
  normalized growth: 1.47
Locus YOL147C, strain pex11, hits give low values
  normalized growth: 1.05
Locus YOR001W, strain rrp6, hits give low values
  normalized growth: 0.983
Locus YOR061W, strain CKA2, hits give low values
  normalized growth: 1.03
Locus YOR069W, strain VPS5, hits give low values
  normalized growth: 1.03
Locus YOR070C, strain gyp1, hits give low values
  normalized growth: 1.02
Locus YOR080W, strain dia2, hits give low values
  normalized growth: 1.01
Locus YOR083W, strain WHI5, hits give low values
  normalized growth: 0.994
Locus YOR106W, strain vam3, hits give low values
  normalized growth: 0.982
Locus YOR136W, strain idh2, hits give low values
  normalized growth: 1.03
Locus YOR144C, strain elg1, hits give low values
  normalized growth: 1.04
Locus YOR184W, strain ser1, hits give low values
  normalized growth: 0.955
Locus YOR265W, strain rbl2, hits give low values
  normalized growth: 0.999
Locus YOR270C, strain vph1, hits give low values
  normalized growth: 0.877
Locus YOR290C, strain snf2, hits give low values
  normalized growth: 0.946
Locus YOR316C, strain cot1, hits give low values
  normalized growth: 1.02
Locus YPL051W, strain arl3, hits give low values
  normalized growth: 1.03
Locus YPL078C, strain atp4, hits give low values
  normalized growth: 0.966
Locus YPL106C, strain sse1, hits give low values
  normalized growth: 1.1
Locus YPL240C, strain hsp82, hits give low values
  normalized growth: 1.01
Locus YPL241C, strain CIN2, hits give low values
  normalized growth: 1.05
Locus YPR119W, strain clb2, hits give low values
  normalized growth: 1.04
Locus YPR141C, strain kar3, hits give low values
  normalized growth: 1.05
Locus YPR163C, strain tif3, hits give low values
  normalized growth: 1.04
Locus YPR167C, strain met16, hits give low values
  normalized growth: 1.03
Strain wtn01, hits give low values
  normalized growth: 1.02
